Data reported in PubChem BioAssay (NCI).
This is part of a sample that, as a whole, favours compounds with a hit. Of some 83,000 tested, about 20% had one in any assay.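 Single-concentration screen, 48 h exposure, 96-well plates. Endpoint: percent growth. Below 10 = active.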 Unmarked numbers belong to inactive results. The source made the active and inactive calls.

What was measured:
Test in all cases: NCI-60 one-dose screen, 48 h (100 = growth as untreated, 0 = no growth, -100 = all killed)
Details in all cases: 10 µM unless noted
SK-MEL-2 melanoma = system: SK-MEL-2 melanoma
EKVX NSCLC = system: EKVX NSCLC
SN12C renal = system: SN12C renal
UO-31 renal = system: UO-31 renal
TK-10 renal = system: TK-10 renal
ACHN renal = system: ACHN renal
CAKI-1 renal = system: CAKI-1 renal
A498 renal = system: A498 renal
CCRF-CEM leukemia = system: CCRF-CEM leukemia
MOLT-4 leukemia = system: MOLT-4 leukemia
SR leukemia = system: SR leukemia
RPMI-8226 leukemia = system: RPMI-8226 leukemia
OVCAR-8 ovarian = system: OVCAR-8 ovarian
OVCAR-5 ovarian = system: OVCAR-5 ovarian
OVCAR-4 ovarian = system: OVCAR-4 ovarian
SK-OV-3 ovarian = system: SK-OV-3 ovarian
IGROV1 ovarian = system: IGROV1 ovarian
OVCAR-3 ovarian = system: OVCAR-3 ovarian
HS 578T breast = system: HS 578T breast
NCI/ADR-RES ovarian = system: NCI/ADR-RES ovarian

| Compound | growth (SK-MEL-2 melanoma) | growth (EKVX NSCLC) | growth (SN12C renal) | growth (UO-31 renal) | growth (TK-10 renal) | growth (ACHN renal) | growth (CAKI-1 renal) | growth (A498 renal) | growth (CCRF-CEM leukemia) | growth (MOLT-4 leukemia) | growth (SR leukemia) | growth (RPMI-8226 leukemia) | growth (OVCAR-8 ovarian) | growth (OVCAR-5 ovarian) | growth (OVCAR-4 ovarian) | growth (SK-OV-3 ovarian) | growth (IGROV1 ovarian) | growth (OVCAR-3 ovarian) | growth (HS 578T breast) | growth (NCI/ADR-RES ovarian) |
| --- | --- | --- | --- | --- | --- | --- | --- | --- | --- | --- | --- | --- | --- | --- | --- | --- | --- | --- | --- | --- |
| CC12CC[C@@H]3[C@]4(C)COC(c5c(F)cccc5F)O[C@@H]4CC[C@@]3(C)[C@@H]1CC(C1=CCOC1=O)O2 (stereo not given in full) | 81.2% | 70.3% | 66.6% | 76.4% | 93.5% | 35% | 87.2% | 106% | 74.8% | 52.6% | 55.6% | 40.4% | 59.8% | 85.6% | 70.1% | 77.2% | 79.1% | 88.1% | 81.2% | 59% |
| N/C(=N\c1nc2ccccc2s1)NC(=O)Nc1ccc(Cl)cc1Cl | -49.9% (active) | -42.5% (active) | -88.7% (active) | -93% (active) | -84.9% (active) | -87.4% (active) | -87.7% (active) | -84.6% (active) | 5.6% (active) | 6.86% (active) | 5.8% (active) | -1.62% (active) | -79.3% (active) | -73.2% (active) | -87.7% (active) | -91.5% (active) | -68.5% (active) | -95.5% (active) | -26.7% (active) | -84.8% (active) |
| N/N=C(\N)c1c(N)nc(=S)[nH]c1-c1ccc(Cl)cc1Cl | 109% | 116% | 105% | 85.8% | 147% | 107% | 96.9% | 125% | 94.6% | 90.1% | 97.3% | 109% | 110% | 108% | 105% | 86.7% | 106% | 109% | 100% | 114% |
| Cn1cc(-c2nnc(N)nc2-c2c[nH]c3ccc(Br)cc23)c2cc(Br)cnc21 | 35.4% | 64.3% | 63% | 42.4% | 37.7% | 61.3% | 33% | 39.4% | 28% | 11.7% | 23.8% | 41.6% | 59.4% | 73.8% | 45.6% | 89.2% | 46.4% | 55.8% | 59.2% | 64.5% |
